# According to PubChem BioAssay:
# A number with no mark means an inactive call. For some of these results: Results with a measured potency or affinity are listed apart. The source made the active and inactive calls. Unless noted, no rule for the calls is given here.
# How the values were obtained:
# [1] = antimalarial activity against Dd2 strain (AID 2302;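 active = growth inhibition above 50% at the single 2 µM test dose, taken to imply half-maximal potency below 2 µM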;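 also: 0% = DMSO untreated growth and 100% = chloroquine plus artemisinin killed control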); conditions: P. falciparum Dd2 in RBCs, LDH growth readout, 72 h; at 2 µM; active compounds read high
# [2] = human hepatoma cell viability loss – ATP luminescence, cytotoxicity control for P. falciparum antimalarial project, primary screen (AID 2303;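 active = inhibition above 50%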;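 also: 0% = DMSO wells and 100% = digitonin-killed cells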); conditions: HepG2 viability, 24-48 h, at 10 µM, active compounds read high
# [3] = molecular target: L-lactate dehydrogenase (Plasmodium falciparum (isolate CDC / Honduras)) (UniProt Q27743); assay: PfLDH activity inhibition – cell lysate, 3D7 strain, counter-screen for P. falciparum growth inhibition project (AID 2304);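 also: 0% = vehicle and 100% = reference inhibitor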; conditions: P. falciparum 3D7 crude extract, LDH APAD/NBT absorbance; at 2 µM; active compounds read high
# [4] = inhibition of 3D7 malaria parasite growth – strain 3D7 (AID 2306);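 also: 0% = DMSO wells and 100% = chloroquine plus artemisinin control wells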; conditions: P. falciparum 3D7 erythrocytic growth, LDH absorbance, 72 h; at 2 µM; active compounds read high
# [5] = molecular target: Calcium-dependent protein kinase 1 (Plasmodium falciparum (isolate 3D7)) (UniProt P62344); assay: PfCDPK1 kinase inhibitors, biochemical, TCAMS library (AID 1159585; cut-off not given, nearly all actives have IC50 up to about 0.98 µM;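 also: inhibitors leave more ATP so luminescence rises with inhibition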); conditions: recombinant PfCDPK1, Kinase-Glo ATP depletion luminescence
# [6] = molecular target: Plasmodium falciparum protein kinase 6 (PK6, PF3D7_1337100) (UniProt Q8IDW1); assay: PfPK6 kinase inhibitors, biochemical, TCAMS library (AID 1159586); conditions: recombinant PfPK6, Kinase-Glo ATP depletion luminescence
# [7] = molecular target: Protein kinase 7 (PK7), Plasmodium falciparum 3D7 (PF3D7_0213400) (UniProt Q7YTF7); assay: inhibition of Plasmodium PK7 catalytic activity – biochemical, TCAMS antimalarial set, Kinase-Glo luminescence (AID 1159587); conditions: recombinant PfPK7, Kinase-Glo ATP depletion luminescence
# [8] = molecular target: Calcium-dependent protein kinase 4 (Plasmodium falciparum (isolate 3D7)) (UniProt Q8IBS5); assay: PfCDPK4 kinase inhibitors, biochemical, TCAMS library (AID 1159588; cut-off not given, nearly all actives have IC50 up to about 0.91 µM); conditions: recombinant PfCDPK4, Kinase-Glo ATP depletion luminescence
# Sequence of Calcium-dependent protein kinase 4 (Plasmodium falciparum (isolate 3D7)) (Q8IBS5 whole entry, looked up): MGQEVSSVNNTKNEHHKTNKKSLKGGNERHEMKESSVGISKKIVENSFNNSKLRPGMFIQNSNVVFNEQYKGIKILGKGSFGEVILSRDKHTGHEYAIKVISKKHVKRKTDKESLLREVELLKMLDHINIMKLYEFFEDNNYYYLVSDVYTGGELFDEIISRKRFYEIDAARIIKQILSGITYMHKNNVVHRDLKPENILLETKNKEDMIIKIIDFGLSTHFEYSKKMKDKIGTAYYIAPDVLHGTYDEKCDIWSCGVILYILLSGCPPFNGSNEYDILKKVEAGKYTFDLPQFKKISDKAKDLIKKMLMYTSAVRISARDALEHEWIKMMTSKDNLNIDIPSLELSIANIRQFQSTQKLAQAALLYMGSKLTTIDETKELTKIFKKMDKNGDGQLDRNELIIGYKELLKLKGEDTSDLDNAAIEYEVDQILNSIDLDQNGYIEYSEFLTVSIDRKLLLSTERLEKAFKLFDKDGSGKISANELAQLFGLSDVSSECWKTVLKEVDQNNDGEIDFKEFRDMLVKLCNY
# Sequence of Plasmodium falciparum protein kinase 6 (PK6, PF3D7_1337100) (Q8IDW1 1-305): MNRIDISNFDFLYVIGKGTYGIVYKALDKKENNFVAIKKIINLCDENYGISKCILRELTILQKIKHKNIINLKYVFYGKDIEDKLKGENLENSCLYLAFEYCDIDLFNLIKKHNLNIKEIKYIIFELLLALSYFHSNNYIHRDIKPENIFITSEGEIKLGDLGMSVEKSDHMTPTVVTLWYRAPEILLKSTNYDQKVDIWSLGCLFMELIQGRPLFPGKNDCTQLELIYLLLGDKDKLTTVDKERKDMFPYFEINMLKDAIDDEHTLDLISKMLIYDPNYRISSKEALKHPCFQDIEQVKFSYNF
# Sequence of L-lactate dehydrogenase (Plasmodium falciparum (isolate CDC / Honduras)) (Q27743 whole entry, looked up): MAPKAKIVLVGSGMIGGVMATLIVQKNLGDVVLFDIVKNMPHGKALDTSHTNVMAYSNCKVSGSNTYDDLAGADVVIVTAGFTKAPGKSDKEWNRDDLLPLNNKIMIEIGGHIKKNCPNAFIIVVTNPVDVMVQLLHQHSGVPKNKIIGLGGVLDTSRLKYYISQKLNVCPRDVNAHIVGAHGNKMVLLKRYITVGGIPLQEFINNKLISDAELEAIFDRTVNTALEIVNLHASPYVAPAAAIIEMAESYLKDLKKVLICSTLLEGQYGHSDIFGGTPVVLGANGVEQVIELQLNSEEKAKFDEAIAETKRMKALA
# Sequence of Protein kinase 7 (PK7), Plasmodium falciparum 3D7 (PF3D7_0213400) (Q7YTF7 1-343): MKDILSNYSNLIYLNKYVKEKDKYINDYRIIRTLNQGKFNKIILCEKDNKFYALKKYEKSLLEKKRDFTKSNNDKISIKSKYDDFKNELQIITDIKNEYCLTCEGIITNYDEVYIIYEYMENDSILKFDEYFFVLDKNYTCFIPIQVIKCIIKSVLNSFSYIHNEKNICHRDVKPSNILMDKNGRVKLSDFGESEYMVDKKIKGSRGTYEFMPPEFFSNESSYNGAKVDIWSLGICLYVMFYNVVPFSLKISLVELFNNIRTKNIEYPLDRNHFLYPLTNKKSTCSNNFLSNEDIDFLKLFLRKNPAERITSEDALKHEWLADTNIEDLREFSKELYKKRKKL
# Sequence of Calcium-dependent protein kinase 1 (Plasmodium falciparum (isolate 3D7)) (P62344 whole entry, looked up): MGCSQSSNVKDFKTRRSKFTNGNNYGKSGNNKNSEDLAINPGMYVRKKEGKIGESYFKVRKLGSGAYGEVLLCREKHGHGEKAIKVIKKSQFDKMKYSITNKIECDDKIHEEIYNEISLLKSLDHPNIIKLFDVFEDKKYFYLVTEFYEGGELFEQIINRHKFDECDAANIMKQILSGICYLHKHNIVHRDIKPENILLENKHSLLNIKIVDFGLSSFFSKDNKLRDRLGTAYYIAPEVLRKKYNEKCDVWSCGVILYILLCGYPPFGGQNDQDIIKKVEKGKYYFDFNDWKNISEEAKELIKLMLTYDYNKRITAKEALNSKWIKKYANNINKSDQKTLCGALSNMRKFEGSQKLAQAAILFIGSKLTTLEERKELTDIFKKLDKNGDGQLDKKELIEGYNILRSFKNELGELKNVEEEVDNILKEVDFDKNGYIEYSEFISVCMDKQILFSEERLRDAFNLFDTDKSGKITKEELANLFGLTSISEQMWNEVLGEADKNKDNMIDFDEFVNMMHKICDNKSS
SMILES,growth inhibition [1],inhibition [2],inhibition [3] [%],growth inhibition [4],outcome [5],outcome [6],outcome [7],outcome [8]
OCCN1CCN(Cc2cccc(-c3ccc(-c4nc5ccc(C(F)(F)F)cc5[nH]4)cc3)c2)CC1,85% (active),19%,-2,102% (active),inactive,inactive,inactive,inactive
O=C(/C=C/c1ccc(Cl)c(Cl)c1)NCCCCCCN1CCN(C(=O)Nc2cc(Cl)nc(Cl)c2)CC1,0%,15%,-2,102% (active),inactive,inactive,inactive,inactive
COc1ccc2nccc([C@@H](O)CN3CCC(NCCOc4ccc(F)cc4[N+](=O)[O-])CC3)c2c1,92% (active),8%,-1,99% (active),inactive,inactive,inactive,inactive
COc1cc2c(cc1NC(=O)CN1CCN(C(=O)c3ccco3)CC1)oc1ccccc12,96% (active),13%,-2,96% (active),inactive,inactive,inactive,inactive
O=C(NC1CCCCC1)C(c1cccs1)N(CCc1ccccc1)C(=O)c1ccco1 (stereo not drawn),63% (active),-10%,-1,92% (active),inactive,inactive,inactive,inactive
CCN(C(=O)NC)[C@@H]1c2cc(C#N)ccc2OC(C)(C)[C@H]1O,2%,3%,-8,96% (active),inactive,inactive,inactive,inactive
O=C(Nc1ccc(Cl)cc1)OCCn1nnnc1C(c1ccc(Cl)cc1)N1CCOCC1 (stereo not drawn),79% (active),1%,4,90% (active),inactive,inactive,inactive,inactive
CC1CCN(C(=O)CSc2nc(-c3ccc(C(C)C)cc3)no2)CC1,84% (active),-1%,2,98% (active),inactive,inactive,inactive,inactive
O=C(NCCNc1noc(-c2sccc2Br)n1)c1ccc(Cl)cc1,1%,-5%,2,93% (active),inactive,inactive,inactive,inactive
COc1cc(N(C)Cc2cnc3nc(N)nc(N)c3n2)cc(OC)c1OC,2%,32%,1,95% (active),inactive,inactive,inactive,inactive
Cc1[nH]c(C)c(-c2ccc(Oc3ccc(O)cc3)cc2)c(=O)c1Cl,87% (active),-2%,-3,91% (active),inactive,inactive,inactive,inactive
N#Cc1ccc(NC(=NCCc2c[nH]c3ccccc23)Nc2ccc(-c3ccccc3)cc2)c(O)c1,75% (active),6%,6,96% (active),inactive,inactive,inactive,inactive
O=C(NC1CCCCN(Cc2ccccc2O)C1)c1ccc(Cl)c(Cl)c1 (stereo not drawn),96% (active),-7%,-1,96% (active),inactive,inactive,inactive,inactive
COc1ccc2nccc([C@@H](O)CN3CCC(NC(=O)C(c4cc5ccccc5o4)N4CCN(c5ccccc5OC)CC4)CC3)c2c1 (stereo partly drawn),83% (active),14%,-5,99% (active),inactive,inactive,inactive,inactive
O=C(Nc1cccc(-c2ccc(-c3nc4ccc(C(F)(F)F)cc4[nH]3)cc2)c1)c1ccncc1,90% (active),79% (active),-1,100% (active),inactive,inactive,inactive,inactive
COC(=O)c1cccc(CNCc2cccc(-c3csc(-c4nc5ccccc5[nH]4)c3)c2)c1,44%,-7%,0,102% (active),inactive,inactive,inactive,inactive
CN1CCC(C(=O)Nc2ccc(-c3ccc(-c4nc5ccccc5[nH]4)cc3)cc2)CC1,94% (active),28%,5,101% (active),inactive,inactive,inactive,inactive
CC(=O)N(C)c1cccc(C(=O)Nc2cccc(-c3cccc(-c4nc5ccc(C(F)(F)F)cc5[nH]4)c3)c2)c1,41%,49%,-5,97% (active),inactive,inactive,inactive,inactive
CN1CCC(N2CCN(Cc3cccc(-c4cccc(-c5nc6ccccc6[nH]5)c4)c3)CC2)CC1,100% (active),19%,-1,100% (active),inactive,inactive,inactive,inactive
O=C(Nc1ccc(Cn2ncc(N3CCCNCC3)c(Cl)c2=O)cc1)Nc1cccc(Oc2ccccc2)c1,41%,8%,-5,81% (active),inactive,inactive,inactive,inactive
CC(CN1CCN(C)CC1)C(=O)Nc1ccc(-c2csc(-c3nc4ccccc4[nH]3)c2)cc1 (stereo not drawn),26%,15%,-4,93% (active),inactive,inactive,inactive,inactive

SMILES,growth inhibition [1],inhibition [2],inhibition [3] [%],growth inhibition [4],outcome [5],outcome [6],outcome [7],outcome [8]
COc1cc(NC(=O)c2ccc3c(=O)n(Cc4ccccc4)c(=S)[nH]c3c2)cc(OC)c1OC,47%,6%,-3,94% (active),inactive,inactive,inactive,inactive
CC(=O)Nc1nc(C(=O)Nc2cccc(-c3ccc(-c4nc5ccccc5[nH]4)cc3)c2)cs1,60% (active),88% (active),-2,101% (active),inactive,inactive,inactive,inactive
Nc1ncnc2cc(-c3cccc(NC(=O)Nc4ccccc4)c3)sc12,33%,4%,9,94% (active),inactive,inactive,inactive,inactive
CCc1ccc(C2CCN(CCCCNC(=O)c3ccc(NC(=O)c4ccc(Cl)cc4)cc3)CC2)c(OC)c1,80% (active),26%,-6,101% (active),inactive,inactive,inactive,inactive
Cc1nn(CCOC(=O)NC(NCC2COc3ccccc3O2)C(Cl)(Cl)Cl)cc1[N+](=O)[O-] (stereo not drawn),99% (active),-9%,2,99% (active),inactive,inactive,inactive,inactive
COc1ccc(CNC2Cc3ccccc3C2)cc1-c1ccc(OC)c(S(=O)(=O)NCCN2CCCC2)c1,97% (active),31%,-9,101% (active),inactive,inactive,inactive,inactive
CCc1nc(N)nc(N)c1-c1ccc(F)c(F)c1,-1%,58% (active),-3,98% (active),inactive,inactive,inactive,inactive
CCCn1c(Sc2ccc(C#N)c([N+](=O)[O-])c2)nnc1-c1ccc(OC)cc1,95% (active),-6%,-2,94% (active),inactive,inactive,inactive,inactive
O=C(/C=C/c1ccc(Cl)c(Cl)c1)NCCCCCN1CCC(NC(=S)Nc2ccc(Cl)cc2Cl)CC1,47%,53% (active),-1,99% (active),inactive,inactive,inactive,inactive
Cc1cc(Nc2c(C(N)=O)cnc3cc(-c4ccoc4)ccc23)ccc1N1CCN(C)CC1,100% (active),7%,1,101% (active),inactive,inactive,inactive,inactive
Cc1ccc(C)c(S(=O)(=O)Nc2ccc(Br)cc2C(=O)Nc2cccc(C(F)(F)F)c2)c1,98% (active),56% (active),-7,81% (active),inactive,inactive,inactive,inactive
CCOc1cc(O)c(-c2nc(N)ncc2-c2ccc3c(c2)OCCO3)cc1CC,68% (active),-5%,-1,99% (active),inactive,inactive,inactive,inactive
Nc1nc(N)c2c(ccc3c2ccn3Cc2ccc(Cl)cc2)n1,99% (active),100% (active),0,100% (active),inactive,inactive,inactive,inactive
Nc1c(C(=O)NCCCCN2CCN(c3nsc4ccccc34)CC2)sc2ccccc12,-6%,26%,-5,86% (active),inactive,inactive,inactive,inactive
CCN(CC)CCCCNc1cc(-c2[nH]c(C(C)(C)C)nc2-c2ccc3cc(OC)ccc3c2)ccn1,76% (active),23%,5,85% (active),inactive,inactive,inactive,inactive
CNc1ccc(CNCc2cccc(-c3ccc(-c4nc5ccccc5[nH]4)s3)c2)cc1,77% (active),15%,-3,100% (active),inactive,inactive,inactive,inactive
N#Cc1cccc(C(=O)NC2CCN(c3ccnc(Nc4ccc(F)cc4)n3)C2)c1 (stereo not drawn),91% (active),4%,-8,98% (active),inactive,inactive,inactive,inactive
COc1ccc(NC(=O)c2ccc(Br)c(C)c2)cc1N1CCN(CCCCc2ccccc2)CC1,17%,29%,-1,88% (active),inactive,inactive,inactive,inactive
N#Cc1ccc2[nH]cc(C(=O)CCCCCN(Cc3ccccc3)Cc3ccccc3)c2c1,97% (active),10%,2,93% (active),inactive,inactive,inactive,inactive
COc1cccc(-c2nn(C)c3sc(C(=O)NCCN4CCN(c5ccccc5F)CC4)cc23)c1,40%,9%,-5,85% (active),inactive,inactive,inactive,inactive
